HT1080 IDH1KD tx: qHTS for induction of synthetic lethality in tumor cells producing 2HG: qHTS for the HT-1080-IDH1KD cell line; HT-1080 IDH1 knockdown viability, ATP luminescence, 48 h; Potency, µM (doses to about 46.1 µM), hits mostly cytotoxic; 360,000 tested, 2% active
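Assay cells: HT-1080 with IDH1 knockdown, 750 per well, RPMI/5% FBS. Exposure: 48 h at 37 °C following 2 h pre-incubation. Read: CellTiter-Glo luminescence; fitted concentration-response, curve class assigned.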
IL1B secr inh: qHTS for Inhibitors of Inflammasome Signaling: IL-1-beta AlphaLISA Primary Screen | THP-1 LPS/ATP IL-1B secretion, AlphaLISA, 16 h; stronger effect = lower value | activity change, % at 57.5 µM | 360,000 tested, 4.7% active; in the data active = activity change below about -50%; inconclusive = mostly about -30% to -49%
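THP-1 cells pretreated 1 hr with compounds (up to 57.5 uM final), then stimulated with LPS (250 ng/mL final) plus ATP (1.25 mM final); secreted IL-1B measured by AlphaLISA after 16 hr, decreased signal indicating inhibition.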
DT40 TDP1 CPT: qHTS for Inhibitors of human tyrosyl-DNA phosphodiesterase 1 (TDP1): qHTS in cells in presence of CPT | 420,000 tested, 12% active | chicken DT40 Tdp1-/-;hTDP1 cells + 20 nM CPT, ATP luminescence, 48 h | AID 686979, 2013 | Potency, µM (doses to about 46.2 µM), actives largely listed as inhibitors; also: nearly all actives have a fitted effect of over 55% in size
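Chicken DT40 Tdp1-/- cells stably complemented with human TDP1 were seeded at 400 cells/well in medium containing 20 nM camptothecin, exposed to pin-transferred compounds, and grown at 37 °C for at least 48 hr. Viability was read as ATP luminescence.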
DT40 TDP1 no CPT: qHTS for Inhibitors of human tyrosyl-DNA phosphodiesterase 1 (TDP1): qHTS in cells in absence of CPT; Potency, µM (highest dose often 46.2 µM), most hits filed as inhibitors; DT40 Tdp1-/- hTDP1 cells, no CPT, ATP luminescence, 48 h; 420,000 tested, 15% active; also: nearly all actives have a fitted effect of over 55% in size
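Luminescent ATP content (CellTiter-Glo) served as the growth readout. Knockout chicken DT40 cells expressing human TDP1 were exposed to compounds without camptothecin for a minimum 48 hr at 37 °C.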
ELG1 DNA repair: qHTS screen for small molecules that inhibit ELG1-dependent DNA repair in human embryonic kidney (HEK293T) cells expressing luciferase-tagged ELG1. AID 504467, 2011. 330,000 tested, 2.3% active. HEK293T ELG1-luciferase reporter, luminescence, 16 h; DNA damage induced by 5-fluorouridine. Potency, µM (titrated, usually from 46.1 µM), hits mostly inhibitors; also: nearly all actives have a fitted effect of over 55% in size
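5-Fluorouridine DNA damage + compound/DMSO, 2,000 cells/well, 16 h, 37 °C/5% CO2. ONE-Glo, 30 min RT, luminescence. Readout = decrease in reporter signal.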
HT1080-NT tox: qHTS for induction of synthetic lethality in tumor cells producing 2HG: qHTS for the HT-1080-NT fibrosarcoma cell line. Potency, µM (series often up to 46.1 µM), actives largely listed as cytotoxic. 360,000 tested, 1.6% active. HT-1080-NT fibrosarcoma viability, CellTiter-Glo ATP luminescence, 48 h. AID 686970, 2013;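 also: NT is the 2HG producing partner of a matched IDH1 knockdown line; nearly all actives have a fitted effect of over 55% in size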
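Read-out is CellTiter-Glo luminescence after 10 minutes at room temperature, following 48 hours' compound treatment of HT-1080-NT cells (750 cells/well, RPMI, 5% FBS, 37 degrees C).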
Each line names hits and unclear results; the compound was inactive in the other large screens; ! = not active in a repeat. In the library only some 19% were active in any assay of this set; here they are far more common. Unless noted, calls follow the shape of the dose curve; as a rule, active = well fitted curve in the direction sought with a large enough effect; inconclusive = small, poorly fitted or top-dose-only effect, or another doubt; inactive = no such curve, though single readings can be large; an effect the other way counts as inactive or inconclusive.

Cc1cc2cc(C#N)c(N3CCOCC3)nc2cc1Cl	DT40 TDP1 no CPT inconclusive
CCOC(=O)C1=C(N)Oc2cc(O)ccc2C1c1ccccc1 (centres undefined)	HT1080 IDH1KD tx inconclusive, DT40 TDP1 CPT inconclusive, DT40 TDP1 no CPT inconclusive, HT1080-NT tox inconclusive
COc1ccc(CN(C)C(=O)c2ccc(OCC(=O)Nc3cccc(C(F)(F)F)c3)c(OC)c2)c(OC)c1	IL1B secr inh -77, DT40 TDP1 CPT inconclusive, DT40 TDP1 no CPT inconclusive, ELG1 DNA repair inconclusive, HT1080-NT tox inconclusive
NC(=O)[C@@H]1CC2(CC(c3cccc(NC(=O)[C@H]4CCC(=O)N4)c3)=NO2)CN1C(=O)COc1ccc(Cl)cc1 (some centres undefined)	none
Cc1ccccc1N1CCN(C2CCCN(C(=O)c3ccccn3)C2)CC1 (centres undefined)	DT40 TDP1 no CPT 26µM, ELG1 DNA repair inconclusive
COc1ccc(C2(C)CC(C)(C)Nc3ccccc32)cc1 (centres undefined)	DT40 TDP1 no CPT inconclusive
CCCCNC(=O)C1(C)CCCCN1C(=O)c1ccc(C#N)cc1 (centres undefined)	none (no result: ELG1 DNA repair)
Cc1cccc(N2CCN(C(=O)c3ccc4nc[nH]c4c3)CC2)c1C	DT40 TDP1 no CPT inconclusive
CC(Oc1ccccc1Cl)C(=O)Nc1ccc(S(=O)(=O)N2CCN(C)CC2)cc1 (centres undefined)	HT1080 IDH1KD tx inconclusive, IL1B secr inh -55, DT40 TDP1 CPT inconclusive, DT40 TDP1 no CPT inconclusive, HT1080-NT tox inconclusive (no result: ELG1 DNA repair)
CCCCN(CCCNC(=O)CN1N=C(c2ccc(C)cc2)CCC1=O)c1ccccc1	DT40 TDP1 CPT inconclusive, DT40 TDP1 no CPT 15µM (no result: HT1080 IDH1KD tx, IL1B secr inh, ELG1 DNA repair, HT1080-NT tox)
COc1ccccc1C(=O)NNC(=O)c1ccc(Br)cc1	ELG1 DNA repair inconclusive
COc1cc2c(cc1OC)C(C)N(C(=O)c1cc(Cl)nc(Cl)c1)CC2 (centres undefined)	HT1080 IDH1KD tx inconclusive, DT40 TDP1 CPT 7.3µM, DT40 TDP1 no CPT inconclusive, ELG1 DNA repair inconclusive, HT1080-NT tox inconclusive
C=CCn1c(C)cc(C(=O)COC(=O)CCc2cc(OC)c(OC)c(OC)c2)c1C	none
COc1ccc(C(=O)Cn2cc([N+](=O)[O-])nc2C)cc1	none
CC(Nc1nc(-c2ccc(F)cc2)cs1)c1nc2cc(C(F)(F)F)ccc2n1CCCO (centres undefined)	DT40 TDP1 CPT inconclusive, DT40 TDP1 no CPT 16.4µM (no result: ELG1 DNA repair)
CCOC(=O)c1cc(S(=O)(=O)Nc2ccccc2)[nH]n1	none (no result: HT1080 IDH1KD tx, IL1B secr inh, ELG1 DNA repair, HT1080-NT tox)
CC(C)C[C@H](N)c1nnc(S(=O)(=O)Cc2ccc(F)cc2)o1	HT1080 IDH1KD tx inconclusive, IL1B secr inh -117, DT40 TDP1 CPT 1.3µM, DT40 TDP1 no CPT 2.1µM, ELG1 DNA repair inconclusive, HT1080-NT tox inconclusive
COCCNC(=S)N/N=C(\C)c1ccccc1F	DT40 TDP1 CPT inconclusive, DT40 TDP1 no CPT inconclusive
Cc1c(C)c2ccc(OCC(=O)Nc3ccccn3)cc2oc1=O	ELG1 DNA repair inconclusive
CC(=O)c1ccc(OCC(=O)Nc2ccc3c(c2)OCO3)cc1	IL1B secr inh inconclusive, DT40 TDP1 no CPT inconclusive (no result: ELG1 DNA repair)
CC(NC(=O)Nc1cc(Cl)ccc1Cl)c1c(-n2cccc2)sc2c1CCCC2 (centres undefined)	DT40 TDP1 CPT inconclusive, DT40 TDP1 no CPT 18µM (no result: HT1080 IDH1KD tx, IL1B secr inh, ELG1 DNA repair, HT1080-NT tox)
CCN(C[C@H]1N[C@@](Cc2ccccc2)(C(=O)OC)[C@H]2C(=O)N(C)C(=O)[C@@H]12)S(=O)(=O)c1ccc(OC(F)(F)F)cc1	DT40 TDP1 CPT inconclusive, DT40 TDP1 no CPT 16µM, ELG1 DNA repair 21µM
CCOC(=O)C1(Cc2cccc(Cl)c2)CCCN(C(=O)c2cc(C)n(C)n2)C1 (centres undefined)	DT40 TDP1 CPT inconclusive, DT40 TDP1 no CPT inconclusive
CCC(C)(C)n1nnnc1C(c1cc2cc3c(cc2[nH]c1=O)OCO3)N1CCN(C)CC1 (centres undefined)	none
